The values that follow come from PubChem BioAssay AID504832 (National Center for Advancing Translational Sciences (NCATS), 2011).

The whole screen tested about 310,000 compounds, of which about 18,000 (5.8%) were called active. Not shown: some 22% with an inconclusive outcome. What follows is part of a selection rich in actives, with near analogues and random picks from the rest. A number with no mark means an inactive call. The call rests on the fitted dose curve; in most records, active means well fitted inhibition curve with a large enough effect; inconclusive means small, poorly fitted or top-dose-only effect, or another doubt; inactive means no such curve, though single readings can be large or run the other way.
On the % scale 0 is the no-effect control and ±100 the full control effect; potency means the concentration at half of the fitted maximal effect.

A short description of this test: Primary qHTS for delayed death inhibitors of the malarial parasite plastid, 48 hour incubation. The following applies: P. falciparum luciferase growth in erythrocytes; series mostly up to 28.7 µM; activity change, negative = inhibition: at the top concentration. An outline of the steps:
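Parasite viability was followed by luminescence of a genomically integrated firefly luciferase. Cultures held 0.1% parasitemia at 2% hematocrit (final), incubated under 5% CO2 at 37 C.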
For `COc1ccc(C(=O)NC2CC(C)(C)NC(C)(C)C2)cc1OC`, the “activity change, negative = inhibition” value is 7.82%.
For the molecule `Cc1cc(Nc2ccc(C(=O)N3CCCCC3)cc2)c2cccc(C)c2n1`, the “activity change, negative = inhibition” value was 12.9%.
The same measure, in the same setting: for `COc1cccc(CNC(=O)COC(=O)CN2C(=O)NC3(CCCCC3C)C2=O)c1` (stereo not given) the value was 4.63%; for `CC1CC(=O)Nc2ccccc2N1S(=O)(=O)c1cccs1` (stereo not given), 23.3%.
With `Cn1nc(C(F)(F)F)c(-c2ccc(F)cc2)c1NC(=O)CSCC(=O)O`, the “activity change, negative = inhibition” value was -29.7%.
For `Cc1ccc(S(=O)(=O)NC(=O)c2cccc(C)c2)cc1`, the “activity change, negative = inhibition” value is 9.68%.
With `COc1ccc(C)cc1NC(=O)CSc1ccc(Cl)cc1`, the “activity change, negative = inhibition” value was -12.7%.
Consider `CCOC(=O)C1CCN(C(=O)CC2C(=O)N(Cc3ccccc3)C(C)c3nc4ccccc4n32)CC1` (stereo not given), for which the Potency was 7.38 µM (active).
On to `O=C(NNC(=O)c1ccc(-n2cncn2)c([N+](=O)[O-])c1)c1ccccc1`, for which the “activity change, negative = inhibition” value is -10.8%.
With `Cc1ccc(NC(=S)Nc2ccc(F)cc2)cc1`, the “activity change, negative = inhibition” value was 6.95%.
Turning to `CCOC(=O)C1=C(O)/C(=C/c2cc(C)n(-c3ccccc3)c2C)N=C1C`, the Potency was 0.0657 µM (active).
As to `COc1ccccc1CNC(=O)c1ccc(N(C)S(=O)(=O)c2ccc(C)cc2)cc1`, the “activity change, negative = inhibition” value is -22.8%.
Consider `C[N+](C)(C)CCNC(=O)c1cc[n+](Cc2ccccc2)c(/C=N/O)c1`, for which the “activity change, negative = inhibition” value is -1.42%.
In the case of `O=C1CC(N2CCN(C(c3ccccc3)c3ccccc3)CC2)C(=O)N1` (stereo not given), the “activity change, negative = inhibition” value was -29.3%.
As to `O=C(COc1ccc(Cl)cc1)Nc1ccc2oc(=O)ccc2c1`, the “activity change, negative = inhibition” value is -2.67%.
With `Clc1ccc2c(c1)C1=C(C(c3ccncc3)O2)C(c2ccc(Br)cc2)n2ncnc2N1` (stereo not given), the Potency is 13.1 µM (active).
For `CCOc1ccc2c(c1)c(=O)c(S(=O)(=O)c1ccc(C)cc1)cn2CC`, the “activity change, negative = inhibition” value is 3.55%.
`COc1ccc(F)cc1S(=O)(=O)NCC(c1ccc2c(c1)OCO2)N1CCN(C)CC1` (stereo not given): the “activity change, negative = inhibition” value is 0.254%.
For the molecule `CC(C)N(Cc1ccccc1)C(=O)COC(=O)c1ccccc1SCC(=O)N1CCCC1`, the “activity change, negative = inhibition” value is 1.56%.
For `OCC1(CCOc2ccccc2)CCN(Cc2cn[nH]c2-c2ccccc2)CC1`, the “activity change, negative = inhibition” value was -18.6%.
Regarding `Cc1ccc(CNS(=O)(=O)c2ccc3c(c2)N(C)CCO3)cc1`, the “activity change, negative = inhibition” value was 30.2%.
`Cc1nc(/N=C(\N)NC(=O)NC2CCCCC2)nc2ccccc12`: the Potency is 2.94 µM (active).
Regarding `COc1ccc(/C=C/c2c(-c3cccc(C)c3)oc3ccc(-c4ccc5c(c4)OCO5)cc23)cc1`, the “activity change, negative = inhibition” value was 13.5%.
In the case of `O=C1CC(c2cccc(Br)c2)C2=C(CCCC2=O)N1` (stereo not given), the “activity change, negative = inhibition” value was 5.31%.
`Cc1cccc(C(=O)NCC(=O)OCC(=O)N2CC3(C)CC2CC(C)(C)C3)c1` (stereo not given): the “activity change, negative = inhibition” value was -0.955%.
Take `Cc1ccccc1NC(=O)C1CCCN(C(=O)NCc2ccccc2)C1` (stereo not given): the “activity change, negative = inhibition” value was 14.4%.
On to `CCCCCCC(=O)Nc1nc(C)c(-c2csc(Nc3cccc(OC)c3)n2)s1`, for which the Potency is 5.22 µM (active).
`CSc1ccccc1NC(=O)c1cnc2sc(C)cn2c1=O`: the “activity change, negative = inhibition” value is 74.1%.
For `CCCN1CCn2c3c(c4cc(Br)ccc42)CCCC31` (stereo not given), the Potency was 8.28 µM (active).
Take `O=C(O)C1CSC(c2cccnc2)N1` (stereo not given): the “activity change, negative = inhibition” value was 23.7%.
For the molecule `CC(C)(C)c1ccc(C(=O)N2CCC(C(=O)N3CCCCC3)CC2)cc1`, the “activity change, negative = inhibition” value is -7.27%.
For `FC(F)(F)Oc1ccc(NC(=S)NCc2ccccc2)cc1`, the “activity change, negative = inhibition” value was 16.6%.
Turning to `CCOC(=O)C1CCN(C(=O)COc2cccc3ccccc23)CC1`, the “activity change, negative = inhibition” value is -0.738%.
On the same count and under the same terms, next, `O=C(Nc1ccc(S(=O)(=O)Nc2ncccn2)cc1)C12CC3CC(CC(C3)C1)C2`: 5.34%; `CCOc1ccc(NC(=O)CSc2nc3ccccc3c(=O)n2Cc2cccs2)cc1`: 0.231%; `CC1CCN(C(=O)/C(=C\c2ccccc2)NC(=O)c2ccccc2)CC1`: 0.253%.
Turning to `COc1ccc(C(=O)Oc2cc(/C=N/NS(=O)(=O)c3ccc(C)cc3)ccc2OC)cc1`, the “activity change, negative = inhibition” value was -2.4%.
Turning to `O=C(Cc1ccccc1)Nc1cccc(NC(=O)c2ccccc2)c1`, the “activity change, negative = inhibition” value was 312%.
In the case of `CN(C)CCOc1ccc(Cl)cc1C(C)(C)C`, the “activity change, negative = inhibition” value is -12.2%.
In the case of `COc1ccc(Nc2nc(NCc3ccco3)nc(N/N=C/c3ccccc3Cl)n2)cc1`, the Potency is 10.4 µM (active).
`CCOCc1nnc(NC(=O)CCS(=O)(=O)Cc2ccccc2)s1`: the “activity change, negative = inhibition” value was -15.8%.
On to `O=C(Cc1cccs1)Nc1ccc([N+](=O)[O-])cc1`, for which the “activity change, negative = inhibition” value was -2.04%.
`CCOc1ccc(CNC(=O)CCC(=O)N2CCSc3ccccc32)cc1`: the “activity change, negative = inhibition” value was 10.3%.
As to `CN(Cc1ccccc1)C(=O)CSc1nc2ccccc2[nH]1`, the “activity change, negative = inhibition” value is 15%.
`Cc1ccc(S(=O)(=O)CCC(=O)OCC(=O)NCCc2ccc(S(N)(=O)=O)cc2)cc1`: the “activity change, negative = inhibition” value was -10.4%.
As to `CC(C)(C)Nc1nc(-c2ccccn2)nc2ccccc12`, the Potency is 2.94 µM (active).
As to `Cc1cc(-c2nnc(SCC(=O)Nc3ccc(S(N)(=O)=O)cc3)n2N)n[nH]1`, the “activity change, negative = inhibition” value is -13.5%.
For the molecule `CC(=O)c1ccccc1NC(=O)C1CC(=O)N(c2ccc3c(c2)OCCO3)C1` (stereo not given), the “activity change, negative = inhibition” value is -4.46%.
As to `O=C(Nc1ccc(CN2CCOCC2)cc1)c1cc(Cl)ccc1Cl`, the “activity change, negative = inhibition” value was -23.4%.
Regarding `Cc1cccc2c1cnn2C(=O)CCC(=O)NC1CCCCC1`, the “activity change, negative = inhibition” value is 23.3%.
With `CCN1CCN(CCNC(=O)c2ccc3c(c2)NC(=O)/C(=C\c2ccc(OC)c(OC)c2)S3)CC1`, the Potency is 9.28 µM (active).
As to `Cc1cccn2c(=O)c3cc(C(=O)NC4CCCCC4)sc3nc12`, the “activity change, negative = inhibition” value is 0%.
As for `Cc1ccc(C(C(=O)NCC2CCCO2)N(C(=O)c2snc(C(N)=O)c2N)c2ccc(C(C)C)cc2)o1` (stereo not given), the Potency was 9.28 µM (active).
Consider `CN(CCNC(=O)c1cc2c(-c3ccccc3F)nn(C)c2s1)C1CCCCC1`, for which the Potency is 1.65 µM (active).
Consider `COc1ccc(C2CC(=O)NC(=O)C2)cc1`, for which the “activity change, negative = inhibition” value was 6.49%.
In the case of `COc1cccc(-n2c(N)cc(=O)nc2SCC(=O)Nc2cc(C)on2)c1`, the “activity change, negative = inhibition” value is -20%.
Take `COc1ccc2oc(C(=O)NCc3ccco3)c(C)c2c1`: the “activity change, negative = inhibition” value is 42.9%.
As for `O=C(NCCN1CCOCC1)c1ccc(/C=C2\Sc3ccccc3N(Cc3ccc(F)cc3)C2=O)cc1`, the Potency is 11.7 µM (active).
As for `Cc1ccc(C(=O)C[n+]2cc(-c3ccccc3)n3c2CCCCC3)cc1`, the Potency is 1.85 µM (active).
Take `CCOC(=O)C1=C(CC)Nc2ccccc2N=C1N`: the “activity change, negative = inhibition” value is 10.7%.
On to `O=C(NCc1ccccc1Cl)C1CCN(c2ncnc3c2nc2n3CCCCC2)CC1`, for which the “activity change, negative = inhibition” value was -17.5%.
On to `CC(C)CN(C(=O)c1ccc2c(c1)OCO2)C1CCS(=O)(=O)C1` (stereo not given), for which the “activity change, negative = inhibition” value was 15.5%.
With `Nc1ccccc1SC(C[N+](=O)[O-])c1ccccc1` (stereo not given), the Potency is 4.15 µM (active).
As to `COc1ccc(OCC(=O)NCCS(=O)(=O)N2CCN(c3ccc(F)cc3)CC2)cc1`, the “activity change, negative = inhibition” value was -0.428%.
As to `CCn1c(=O)c(C(=O)NCc2ccc3c(c2)OCO3)c(O)c2ccccc21`, the “activity change, negative = inhibition” value is 9.48%.
